Our source for the max response and outcome values is PubChem BioAssay (NCATS).

Inconclusive results are not listed. Unmarked numbers belong to inactive results. Calls of active or inactive are those of the source. Calls follow the shape of the dose curve; as a rule, active = well fitted inhibition curve with a large enough effect; inconclusive = small, poorly fitted or top-dose-only effect; inactive = flat fitted curve, though single readings scatter. Where a SMILES comes first, the peptide text is derived from it. The star is where a group is joined. Hexanoyl = CCCCCC(=O)*
% is scaled to controls: 0 for no effect and ±100 for the full control effect.

The subject of the assay is HEK293. Briefly: Cytotoxic Profiling of Annotated Libraries Using Quantitative High-Throughput Screening (AID 1296008). Also: nearly all actives have a fitted effect of over 60% in size. Particulars: Five cell lines viability, CellTiter-Glo ATP luminescence, 48-72 h; max response: stronger effect = lower value. An excerpt:
Cell-based phenotypic screening is a commonly used approach to discover biological pathways, novel drug targets, chemical probes and high-quality hit-to-lead molecules. Many hits identified from high-throughput screening campaign are ruled out through a series of follow-up potency, selectivity/specificity, and cytotoxicity assays. Prioritization of molecules with little or no cytotoxicity for a more in-depth downstream evaluation influence the future direction of projects, so cytotoxicity profiling of the screening libraries at early stage is essential for increasing the likelihood of candidate success. […] For the annotated library, we also examined the primary targets and mechanistic pathways regularly associated with cell death. To our knowledge, this is the first study to use high-throughput screening to profile large libraries for cytotoxicity assessment in both normal and cancer cell lines. In summary, the results generated here constitutes a valuable resource for the scientific community and provides insight on identifying cytotoxic compounds with particular mechanisms of action, and prioritizing compounds with suitable cytotoxicity profile for further evaluation.
A pintool (Kalypsys) was used to transfer 23 nL of compound solution to the 1536-well assay plates. After 48 or 72 hr incubation at 37 degree Celsius, 5% CO2 and 95% humidity, 2.5 uL of CellTiter-Glo (Promega) was dispensed into each well using a dispenser (Aspect Automation, St. Paul, MN) with solenoid valves (Lee Valves, Westbrook CT). Plates were left at room temperature for 10 min before imaging the ATP-coupled luminescence using a ViewLux microplate imager (PerkinElmer, Waltham, MA).
(In general: Cellular ATP, detected with luciferase, serves as a proxy for viable cell number.)
For `NC(Cc1c[nH]c2ccc(O)cc12)C(=O)O` (stereo not given), the max response is -8.59%.

For the compound `CCOC(=O)CSc1nc2c(sc3ccccc32)c(=O)n1CCCN1CCCC1`, the max response was -12.6%. Same read-out and setting: the result for `CC1(C)CCC2(C(=O)O)CCC3(C)C(=CCC4C5(C)CCC(O)C(C)(CO)C5C(O)CC43C)C2C1` (stereo not given) reads 4.6%; that for `C/C=C1/[C@H](O[C@@H]2O[C@H](CO)[C@@H](O)[C@H](O)[C@H]2O)OC=C2C(=O)O[C@@H]3C[C@@H](C(C)CO)[C@H](COC(=O)C[C@H]21)[C@H]3C` (stereo not given in full), -21.8%; that for `COc1ccccc1Oc1c(NS(=O)(=O)c2ccc(C)cn2)nc(-c2ccncc2)nc1OC`, -4.09%.

On to `O=C(Cn1c2ccccc2c2nc3n(c(=O)c21)CCS3)N1CCCC1`, for which the max response was -15.3%. On to `CC1=C2C[C@H]3OC(=O)[C@H](O)[C@@]4(O)[C@@H](C)[C@@H](O)[C@H](O)C([C@@]2(C)[C@H](O)[C@@H](O)C1)[C@@]34C` (stereo not given in full), for which the max response was -1.6%. For the compound `COc1ccc(OC2OC(CO[C@@H]3O[C@@H](C)[C@H](O)[C@@H](O)[C@H]3O)C(O)C(O)C2O)cc1OC` (stereo not given in full), the max response was -0.0887%. As for `COc1cc(C(CO)CO[C@@H]2O[C@H](CO)[C@@H](O)[C@H](O)[C@H]2O)ccc1O` (stereo not given in full), the result was inactive. Consider `CCCCCC(=O)N1CCC[C@H]1C(=O)N[C@@H](Cc1ccc(O)cc1)C(=O)OC` (Hexanoyl-Pro-Tyr-OMe), for which the max response is 4.39%. Still for that read-out and setting: under `CC1=C2CC(O)(C(C)(C)O)C(O[C@@H]3O[C@H](CO)[C@@H](O)[C@H](O)[C@H]3O)CC(C)C2CC1=O` (stereo not given in full) stands -24.8%; under `CC1(C)OC(=O)C=C[C@@]2(C)C1CC(=O)[C@]1(C)C2CC[C@@]2(C)[C@H](c3ccoc3)OC(=O)[C@H]3O[C@]321` (stereo not given in full), -1.27%; under `COc1cc(/C=C/C(=O)OCC2OC(OC3(CO)OC(CO)C(O)C3O)C(O)C(O)C2O)ccc1O` (stereo not given), 0.768%. The same measure, in the same setting: the result for `CCOc1ccc(-c2cc(NC(=O)c3c(F)cccc3F)c(C(=O)O)s2)cc1` reads 1.07%; that for `COc1ccc(CC(=O)NCc2ccccc2-c2ccccc2C(=O)NCCc2cccnc2)cc1`, -0.81%; that for `COc1ccc(NC(=O)c2ccc(-c3ccc(C(N)=O)cc3C)cc2)cc1N1CCN(C)CC1`, -78.4%.

In the case of `CC1(O)CCC2C(C3C1CCC3(C)O)C2(C)C` (stereo not given), the max response is 0.939%. Consider `OC[C@@]1(O)CO[C@@H](OC[C@H]2O[C@@H](Oc3ccccc3)[C@H](O)[C@@H](O)[C@@H]2O)[C@@H]1O`, for which the max response was -6.8%. Same read-out and setting: under `Cc1ccc(Nc2nnc(-c3ccc([N+](=O)[O-])cc3)o2)cc1Cl` stands -16.7%. Still for that read-out and setting: under `O=C(O)Cc1cn([C@@H]2OC[C@@H](O[C@@H]3O[C@H](CO)[C@@H](O)[C@H](O)[C@H]3O)[C@H](O)[C@H]2O[C@@H]2O[C@H](CO)[C@@H](O)[C@H](O)[C@H]2O)c2ccccc12` stands 2.5%; under `O=C(/C=C/c1ccc(O)cc1)O[C@H]1[C@H](OC2CCCCC2O)O[C@H](CO)[C@@H](O)[C@@H]1O` (stereo not given in full), 2.98%. On the same count and under the same terms, under `OC[C@H]1O[C@@H](OCCc2ccccc2)[C@H](O[C@@H]2OC[C@@H](O)[C@H](O)[C@H]2O)[C@@H](O)[C@@H]1O` stands 4.26%. With `CO[C@H]1c2cc(C(C)C)c(O)c(O)c2[C@@]23CCCC(C)(C)C2[C@@H]1OC3=O` (stereo not given in full), the max response was -7.48%. Still for that read-out and setting: the result for `C=C1C(O)CC2C(C(=O)O)=COC(OC3OC(CO)C(O)C(O)C3OC(=O)/C=C\c3ccc(O)cc3)C12` (stereo not given) reads -11.5%. The same measure, in the same setting: under `CCCN1CCC[C@@H](c2cccc(S(C)(=O)=O)c2)C1` stands -20.6%. For `CCc1cccc2c3c([nH]c12)[C@@](CC)(CC(=O)O)OCC3`, the max response was 3.28%. `CC1(C)CC[C@]2(C(=O)O)CC[C@]3(C)C(=CCC4[C@@]5(C)C[C@@H](O)[C@H](O)[C@@](C)(CO)C5CC[C@]43C)C2C1` (stereo not given in full): the max response is 2.88%. On the same count and under the same terms, under `CC1(C)O[C@H]2CC(=O)OC[C@@]23C1=C(O)C(=O)[C@]1(C)C3CC[C@@]2(C)[C@H](c3ccoc3)OC(=O)[C@H]3O[C@]321` (stereo not given in full) stands 1.52%. For `Cc1c(-c2ccc3c(c2)OCO3)oc2ccc(C(O)C(C)O)cc12` (stereo not given), the max response was -10.1%. On the same count and under the same terms, the result for `CC1=C(C(=O)OC2OC(COC3OC(CO)C(O)C(O)C3O)C(O)C(O)C2O)C(C)(C)CCC1` (stereo not given) reads 1.47%; that for `CC1(C)CC[C@]2(C(=O)O)CC[C@]3(C)C(=CCC4[C@@]5(C)CC[C@H](O)C(C)(C)C5CC[C@]43C)C2C1` (stereo not given in full), -9.46%. Same read-out and setting: under `CCC(C)C(N)C(=O)NCCN1CCOCC1` (stereo not given) stands 2.51%; under `CC(CCO)CCC1C2(C)CCCC(C)(C)C2CC[C@@]1(C)O` (stereo not given in full), -13.3%. On the same count and under the same terms, the result for `NC(=O)C(O[C@@H]1O[C@H](CO[C@@H]2O[C@H](CO)[C@@H](O)[C@H](O)[C@H]2O)[C@@H](O)[C@H](O)[C@H]1O)c1ccccc1` (stereo not given in full) reads -77.8%; that for `CC1(C)C[C@H]2C=C(C=O)[C@]3(C(=O)O)C[C@]3(C)[C@H]2C1`, -14%; that for `C=C1CC[C@]2(C(=O)O[C@@H]3O[C@H](CO)[C@@H](O)[C@H](O)[C@H]3O)CC[C@]3(C)C(=CCC4[C@@]5(C)C[C@H](O)[C@@H](O[C@@H]6O[C@H](C(=O)O)[C@@H](O)[C@H](O)[C@H]6O)[C@](C)(C=O)C5CC[C@]43C)C2C1` (stereo not given in full), -16.5%. On to `C/C=C(/C)C(=O)OC1C(OC(C)=O)C23C(O)OC4(CCC5C6(C)CCC(OC7OC(C(=O)O)C(O)C(OC8OC(CO)C(O)C(O)C8OC8OC(C)C(O)C(O)C8OC8OCC(O)C(O)C8O)C7OC7OC(CO)C(O)C(O)C7O)C(C)(C)C6CCC5(C)C4(C)CC2OC(C)=O)C3CC1(C)C` (stereo not given), for which the compound was classed as inactive.

Turning to `CNC(C)C(=O)NC(C(=O)N1CCCC1C(=O)Nc1cccc2ncccc12)C(C)C` (stereo not given), the max response was 4.04%.

As to `COC(=O)C1=CO[C@@H](O[C@@H]2O[C@H](CO)[C@@H](O)[C@H](O)[C@H]2O)[C@H]2[C@@H]1[C@H](O)[C@H](O)[C@]2(C)O`, the max response was 1.23%. Turning to `C=C1[C@@H]2CC[C@@]3(C)[C@H](c4ccoc4)OC(=O)C[C@]13O[C@H]1CC(=O)C(C)(C)[C@H](C(O)C(=O)OC)[C@]12C` (stereo not given in full), the max response was -5.89%.
